Laboratory results from PubChem BioAssay (EPA / NIEHS).
Values joined by “and” are separate entries in the source; they are usually repeats but may differ in a detail not shown here. Equal values may be shown once. Results filed as inconclusive are left out. Where a structure was tested more than once in an assay, its records may differ in their call. Active and inactive are the calls of the source. The calls were made as follows, unless noted: active = hit-call score of the fitted dose curve at least 0.9, where 1 is the maximum; inconclusive = response in the unintended direction; inactive = score below 0.9.

Legend:
[1] = molecular target: human Dopamine Transporter (DAT), SLC6A3 (gene 6531) (UniProt Q01959); experiment: NVS_TR_hDAT: NovaScreen (NVS) Transporter Assay for human Dopamine Transporter (DAT) (AID 2283374);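 also: activity means loss of bound radioligand signal relative to DMSO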
Sequence of human Dopamine Transporter (DAT), SLC6A3 (gene 6531) (Q01959 whole entry, looked up): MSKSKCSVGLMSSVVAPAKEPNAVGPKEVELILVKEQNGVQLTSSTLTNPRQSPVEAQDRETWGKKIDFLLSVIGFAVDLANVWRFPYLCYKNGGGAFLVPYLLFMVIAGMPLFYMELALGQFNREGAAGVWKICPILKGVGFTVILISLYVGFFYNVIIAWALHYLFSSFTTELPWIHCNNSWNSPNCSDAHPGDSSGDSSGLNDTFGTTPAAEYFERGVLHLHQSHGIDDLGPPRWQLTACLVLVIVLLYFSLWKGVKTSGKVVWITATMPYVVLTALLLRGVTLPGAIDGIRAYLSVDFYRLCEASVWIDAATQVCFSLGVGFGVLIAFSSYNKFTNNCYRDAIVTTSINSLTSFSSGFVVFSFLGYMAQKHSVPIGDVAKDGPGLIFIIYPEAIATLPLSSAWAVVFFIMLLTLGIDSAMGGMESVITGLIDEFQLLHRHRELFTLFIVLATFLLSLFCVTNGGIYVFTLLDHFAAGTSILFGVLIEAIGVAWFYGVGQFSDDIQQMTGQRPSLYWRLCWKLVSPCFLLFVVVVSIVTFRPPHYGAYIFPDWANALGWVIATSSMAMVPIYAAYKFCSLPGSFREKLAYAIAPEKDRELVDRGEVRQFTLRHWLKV
In short: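 Cell-free radioligand binding to extracted human DAT protein, read 1 h after dosing by filter-based scintillation counting. Loss of specific binding scored against DMSO baseline; primary screen in duplicate at 25 uM, actives then run in concentration series.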

[2] = molecular target: rat Serotonin Transporter (SERT), Slc6a4 (gene 25553) (UniProt P31652); experiment: NVS_TR_rSERT: NovaScreen (NVS) Transporter Assay for rat Serotonin Transporter (SERT) (AID 2283375)
In short: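 Filtration-based radiodetection quantified loss of specific radioligand binding in rat forebrain membranes after 1 hour of chemical exposure, relative to DMSO. Chemicals were first tested in duplicate at 25 uM.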

[3] = molecular target: human Norepinephrine Transporter (NET), SLC6A2 (gene 6530) (UniProt P23975); experiment: NVS_TR_hNET: NovaScreen (NVS) Transporter Assay for human Norepinephrine Transporter (NET) (AID 2283377);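 also: cell-free membrane protein extracted from CHO cells expressing human NET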
Sequence of human Norepinephrine Transporter (NET), SLC6A2 (gene 6530) (P23975 whole entry, looked up): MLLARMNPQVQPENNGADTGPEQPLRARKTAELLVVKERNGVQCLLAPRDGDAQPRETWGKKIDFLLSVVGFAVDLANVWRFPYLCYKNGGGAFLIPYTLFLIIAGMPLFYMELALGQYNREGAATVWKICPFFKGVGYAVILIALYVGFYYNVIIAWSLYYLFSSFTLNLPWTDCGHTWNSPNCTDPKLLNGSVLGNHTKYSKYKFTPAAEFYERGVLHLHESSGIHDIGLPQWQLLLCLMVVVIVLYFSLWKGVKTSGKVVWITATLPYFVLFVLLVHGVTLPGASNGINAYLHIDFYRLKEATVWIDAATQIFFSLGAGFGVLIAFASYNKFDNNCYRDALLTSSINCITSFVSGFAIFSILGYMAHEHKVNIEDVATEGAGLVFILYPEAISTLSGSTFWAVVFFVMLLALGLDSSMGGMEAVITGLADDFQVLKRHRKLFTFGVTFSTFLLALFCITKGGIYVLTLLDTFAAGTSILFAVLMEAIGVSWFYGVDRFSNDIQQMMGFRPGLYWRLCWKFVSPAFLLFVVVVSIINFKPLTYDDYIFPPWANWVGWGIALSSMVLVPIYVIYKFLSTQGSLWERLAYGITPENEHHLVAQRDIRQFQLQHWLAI
In short: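 Radioligand binding to human NET in cell-free CHO-derived protein preparations, read by filter-based scintillation counting 1 hour after dosing. Loss of signal versus DMSO baseline indicated displacement; primary screening in duplicate at 25 uM, actives then titrated.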

[4] = molecular target: mouse Estrogen Receptor alpha (Era), Esr1 (gene 13982) (UniProt P19785); experiment: NVS_NR_mERa: NovaScreen (NVS) Nuclear Receptor Binding Assay for mouse Estrogen Receptor alpha (Era) (AID 2283378);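 also: hit means loss of bound radioligand signal relative to DMSO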
Sequence of mouse Estrogen Receptor alpha (Era), Esr1 (gene 13982) (P19785 whole entry, looked up): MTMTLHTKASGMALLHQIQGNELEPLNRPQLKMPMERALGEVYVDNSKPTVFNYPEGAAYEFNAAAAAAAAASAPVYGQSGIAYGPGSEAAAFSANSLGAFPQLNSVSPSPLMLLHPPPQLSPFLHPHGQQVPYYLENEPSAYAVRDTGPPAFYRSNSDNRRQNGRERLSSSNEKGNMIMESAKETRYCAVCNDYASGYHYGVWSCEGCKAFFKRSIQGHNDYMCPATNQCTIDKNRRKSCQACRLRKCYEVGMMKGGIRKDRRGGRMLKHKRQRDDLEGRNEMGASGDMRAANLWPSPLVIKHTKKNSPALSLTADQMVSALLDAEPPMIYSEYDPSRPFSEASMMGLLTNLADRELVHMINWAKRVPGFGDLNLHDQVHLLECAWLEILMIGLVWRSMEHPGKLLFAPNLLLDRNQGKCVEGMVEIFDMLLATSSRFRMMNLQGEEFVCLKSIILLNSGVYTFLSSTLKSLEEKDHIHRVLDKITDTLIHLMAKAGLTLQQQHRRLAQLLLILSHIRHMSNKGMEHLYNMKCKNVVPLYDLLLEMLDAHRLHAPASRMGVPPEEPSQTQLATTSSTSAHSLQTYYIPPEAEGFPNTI
In short: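 Extracted mouse Era incubated with tritiated or iodinated radioligand plus test chemical, 18 h. Bound fraction separated on filters, counted by scintillation. DMSO = negative control/baseline; duplicate single-point at 25 uM, then concentration-response follow-up.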

[5] = molecular target: Agonist Androgen Response Element (ARE), AR (gene 367) (UniProt P10275); experiment: OT_AR_ARELUC_AG_1440: Odyssey Thera (OT) 24-hour CHO-K1 Luciferase Assay for Agonist Androgen Response Element (ARE) (AID 2283379)
Sequence of Agonist Androgen Response Element (ARE), AR (gene 367) (P10275 whole entry, looked up): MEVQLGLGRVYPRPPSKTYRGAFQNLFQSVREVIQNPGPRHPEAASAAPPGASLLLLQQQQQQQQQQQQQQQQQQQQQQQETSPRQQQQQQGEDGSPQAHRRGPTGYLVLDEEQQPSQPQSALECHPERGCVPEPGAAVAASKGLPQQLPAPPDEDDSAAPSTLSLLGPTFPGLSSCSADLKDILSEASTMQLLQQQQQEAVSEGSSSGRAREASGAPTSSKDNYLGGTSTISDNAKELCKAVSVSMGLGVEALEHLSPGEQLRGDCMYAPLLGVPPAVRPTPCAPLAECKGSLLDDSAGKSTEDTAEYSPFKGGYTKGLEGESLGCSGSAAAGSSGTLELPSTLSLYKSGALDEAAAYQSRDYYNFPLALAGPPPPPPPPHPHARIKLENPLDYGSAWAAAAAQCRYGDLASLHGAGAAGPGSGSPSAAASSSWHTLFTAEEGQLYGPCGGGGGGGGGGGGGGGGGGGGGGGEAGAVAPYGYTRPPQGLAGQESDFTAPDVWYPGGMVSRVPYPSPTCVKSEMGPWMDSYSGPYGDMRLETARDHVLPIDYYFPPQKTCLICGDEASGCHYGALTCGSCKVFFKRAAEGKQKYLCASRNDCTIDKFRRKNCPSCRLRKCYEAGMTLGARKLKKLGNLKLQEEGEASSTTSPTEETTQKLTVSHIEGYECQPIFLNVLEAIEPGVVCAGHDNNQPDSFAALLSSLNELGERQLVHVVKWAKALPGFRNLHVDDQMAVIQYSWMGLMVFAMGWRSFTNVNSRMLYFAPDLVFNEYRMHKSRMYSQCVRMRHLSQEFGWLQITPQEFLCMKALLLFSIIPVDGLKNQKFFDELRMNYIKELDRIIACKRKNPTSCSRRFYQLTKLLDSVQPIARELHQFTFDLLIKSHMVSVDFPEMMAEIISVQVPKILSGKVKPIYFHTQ
In short: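 Seed CHO-K1 cells; dose compounds for 24 h; add D-luciferin plus ATP in PBS; read luminescence. Signal increase relative to vehicle defines agonist activity, with at least 3 replicate wells per sample.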

[6] = molecular target: Estrogen receptor beta (Homo sapiens) (UniProt Q92731); experiment: OT_ER_ERbERb_1440: Odyssey Thera (OT) 24-hour HEK293T Protein-Complementation Assay for Estrogen Receptor-beta/-beta Homodimer (AID 2283380);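 also: fluorescence gain from ER beta LBD homodimer complementation read by laser scanning cytometry; scored as signal increase over DMSO baseline for both agonists and antagonists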
Sequence of Estrogen receptor beta (Homo sapiens) (Q92731 whole entry, looked up, the tested form may be a part): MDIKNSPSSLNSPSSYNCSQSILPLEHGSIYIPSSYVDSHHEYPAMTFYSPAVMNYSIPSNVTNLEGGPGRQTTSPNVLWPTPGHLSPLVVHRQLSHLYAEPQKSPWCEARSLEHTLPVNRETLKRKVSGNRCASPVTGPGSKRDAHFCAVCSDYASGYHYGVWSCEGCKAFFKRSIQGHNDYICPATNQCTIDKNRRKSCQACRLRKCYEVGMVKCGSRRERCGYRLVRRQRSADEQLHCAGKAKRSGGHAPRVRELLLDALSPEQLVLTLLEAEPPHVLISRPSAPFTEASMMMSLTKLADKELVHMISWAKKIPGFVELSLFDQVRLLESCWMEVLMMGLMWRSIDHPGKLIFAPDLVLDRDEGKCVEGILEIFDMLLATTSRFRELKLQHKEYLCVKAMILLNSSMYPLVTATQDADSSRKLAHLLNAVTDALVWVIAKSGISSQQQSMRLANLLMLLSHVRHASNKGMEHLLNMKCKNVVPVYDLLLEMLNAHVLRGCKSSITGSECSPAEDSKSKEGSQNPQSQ
In short: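 HEK293T cells stably expressing human ER-beta LBD (aa 310-547) PCA homodimer pair, dosed 24 h; formaldehyde-fixed, Draq5-stained. Readout: increase in nuclear (agonist) or nuclear plus cytoplasmic (antagonist) fluorescence intensity versus DMSO, gain-of-signal fitting.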

[7] = molecular target: Estrogen receptor (Homo sapiens) (UniProt P03372); experiment: OT_ERa_GFPERaERE_0480: Odyssey Thera (OT) 8-hour HeLa Transcription Induction Assay for Estrogen Receptor (AID 2283381; active = hit-call score of the fitted dose curve at least 0.9, where 1 is the maximum; inactive = score below 0.9)
In short: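 Fluorescent reporter signal, imaged by microscopy and scored with image-analysis algorithms, was taken 8 h after chemical dosing of HeLa cells; activity was fitted upward relative to DMSO.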

[8] = molecular target: Estrogen receptor (Homo sapiens) (UniProt P03372); experiment: OT_ERa_GFPERaERE_0120: Odyssey Thera (OT) 2-hour HeLa Transcription Induction Assay for Estrogen Receptor (AID 2283382)
In short: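 HeLa, 384-well, 2 h chemical exposure; GFP reporter induction (ERE), fluorescence microscopy; high content image analysis; positive fitting direction vs DMSO.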

[9] = molecular target: Bile acid receptor (Homo sapiens) (UniProt Q96RI1); experiment: OT_FXR_FXRSRC1_0480: Odyssey Thera (OT) 8-hour HEK293T Protein-Complementation Assay for Farnesoid X receptor/SRC-1 Co-activator (AID 2283383)
Sequence of Bile acid receptor (Homo sapiens) (Q96RI1 whole entry, looked up, the tested form may be a part): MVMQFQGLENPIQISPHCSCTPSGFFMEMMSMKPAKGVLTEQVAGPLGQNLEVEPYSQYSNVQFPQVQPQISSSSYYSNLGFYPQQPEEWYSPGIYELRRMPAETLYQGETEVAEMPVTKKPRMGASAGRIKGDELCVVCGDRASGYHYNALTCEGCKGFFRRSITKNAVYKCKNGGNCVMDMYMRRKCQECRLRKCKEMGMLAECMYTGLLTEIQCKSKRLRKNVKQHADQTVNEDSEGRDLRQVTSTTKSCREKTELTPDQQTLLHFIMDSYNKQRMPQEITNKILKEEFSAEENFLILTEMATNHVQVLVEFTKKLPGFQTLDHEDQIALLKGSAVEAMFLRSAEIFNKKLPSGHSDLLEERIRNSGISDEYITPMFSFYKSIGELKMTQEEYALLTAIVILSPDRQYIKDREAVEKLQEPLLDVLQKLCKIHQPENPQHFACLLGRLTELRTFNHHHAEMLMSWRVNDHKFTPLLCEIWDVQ
In short: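 Human kidney HEK293T cells carried FXR/SRC-1 fragment-complementation constructs. Compounds were added and incubated 8 h. Reporter reassembly upon receptor–co-activator interaction was then quantified by fluorescence, with curves fitted in the positive direction relative to DMSO.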

[10] = molecular target: Bile acid receptor (Homo sapiens) (UniProt Q96RI1); experiment: OT_FXR_FXRSRC1_1440: Odyssey Thera (OT) 24-hour HEK293T Protein-Complementation Assay for Farnesoid X receptor/SRC-1 Co-activator (AID 2283384)
In short: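 Compounds are applied to human kidney HEK293T cells expressing bait and prey fused to reporter protein fragments; after 24 h, reconstituted reporter fluorescence is measured. Activity is fitted as signal gain over DMSO.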

[11] = molecular target: Peroxisome proliferator-activated receptor gamma (Homo sapiens) (UniProt P37231); experiment: OT_PPARg_PPARgSRC1_0480: Odyssey Thera (OT) 8-hour Protein-Complementation Assay for Peroxisome Proliferator-activated Receptor Gamma / SRC-1 Co-activator (AID 2283387);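 also: nuclear to cytoplasmic split Venus YFP fluorescence ratio reporting PPARg SRC-1 interaction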
Sequence of Peroxisome proliferator-activated receptor gamma (Homo sapiens) (P37231 whole entry, looked up, the tested form may be a part): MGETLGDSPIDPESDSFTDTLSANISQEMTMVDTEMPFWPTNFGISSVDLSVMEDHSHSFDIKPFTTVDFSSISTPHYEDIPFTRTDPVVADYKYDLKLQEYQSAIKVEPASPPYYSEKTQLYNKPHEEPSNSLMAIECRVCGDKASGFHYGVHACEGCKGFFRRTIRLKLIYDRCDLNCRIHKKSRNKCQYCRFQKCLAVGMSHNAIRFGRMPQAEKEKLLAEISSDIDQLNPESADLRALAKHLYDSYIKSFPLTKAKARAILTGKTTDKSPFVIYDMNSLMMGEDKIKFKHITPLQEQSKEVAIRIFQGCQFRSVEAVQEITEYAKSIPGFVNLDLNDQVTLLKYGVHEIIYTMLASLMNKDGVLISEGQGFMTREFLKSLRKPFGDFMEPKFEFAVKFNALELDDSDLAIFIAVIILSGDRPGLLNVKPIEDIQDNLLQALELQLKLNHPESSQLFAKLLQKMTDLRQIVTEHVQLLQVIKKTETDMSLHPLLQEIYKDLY
In short: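 HEK293T transiently transfected with PPARg and SRC-1 fused to Venus YFP fragments, compounds 8 h at 37C. Fixed, Draq5-stained cells imaged; nuclear/cytoplasmic 488 nm fluorescence ratio over at least 350 cells per image; gain fitted versus DMSO.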

[12] = molecular target: Peroxisome proliferator-activated receptor gamma (Homo sapiens) (UniProt P37231); experiment: OT_PPARg_PPARgSRC1_1440: Odyssey Thera (OT) 24-hour Protein-Complementation Assay for Peroxisome Proliferator-activated Receptor Gamma/ SRC-1 Co-activator (AID 2283388)
In short: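 Protein-fragment complementation between PPARg and coactivator SRC-1 was measured by fluorescence imaging in transiently transfected HEK293T cells after 24 h treatment. Signal was quantified as N/C ratio in the 488 nm channel, with DMSO as negative control.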

[13] = molecular target: Retinoic acid receptor RXR-alpha (Homo sapiens) (UniProt P19793); experiment: OT_NURR1_NURR1RXRa_0480: Odyssey Thera (OT) 8-hour HEK293T Protein Complementation Assay for Nurr1/retinoid X receptor (RXR) (AID 2283385)
Sequence of Retinoic acid receptor RXR-alpha (Homo sapiens) (P19793 whole entry, looked up, the tested form may be a part): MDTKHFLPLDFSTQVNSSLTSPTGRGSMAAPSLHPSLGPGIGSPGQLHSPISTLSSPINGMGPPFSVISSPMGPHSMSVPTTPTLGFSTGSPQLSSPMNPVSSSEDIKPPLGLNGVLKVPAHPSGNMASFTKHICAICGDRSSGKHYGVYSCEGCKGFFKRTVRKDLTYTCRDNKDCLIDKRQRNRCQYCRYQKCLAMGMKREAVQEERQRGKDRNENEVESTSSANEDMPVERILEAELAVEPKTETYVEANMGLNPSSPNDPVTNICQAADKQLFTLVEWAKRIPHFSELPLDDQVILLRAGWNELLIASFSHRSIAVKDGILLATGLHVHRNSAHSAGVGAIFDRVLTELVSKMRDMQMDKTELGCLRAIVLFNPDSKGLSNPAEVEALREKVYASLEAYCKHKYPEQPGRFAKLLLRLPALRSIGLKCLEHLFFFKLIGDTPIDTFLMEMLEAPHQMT
In short: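 8 h compound exposure, HEK293T; Nurr1/RXRα fragment complementation; fluorescence intensity; positive fitting direction vs DMSO baseline.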

[14] = molecular target: Retinoic acid receptor RXR-alpha (Homo sapiens) (UniProt P19793); experiment: OT_NURR1_NURR1RXRa_1440: Odyssey Thera (OT) 24-hour HEK293T Protein Complementation Assay for Nurr1/retinoid X receptor (RXR) (AID 2283386)
In short: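 Interaction of Nurr1 with RXRα brings fused reporter fragments together in human HEK293T cells, restoring a functional reporter. Fluorescence intensity is measured 24 h after chemical treatment, and values are analysed in the positive direction against DMSO.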

[15] = CEETOX_H295R_11DCORT: CeeTox H295R High-throughput Steroidogenesis Assay for 11-Deoxycortisol (11DCORT) (AID 2283432; active = hit-call score of the fitted dose curve at least 0.9, where 1 is the maximum; inactive = score below 0.9;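 as to AC50: 11-deoxycortisol secreted into the medium measured by LC-MS/MS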); conditions: actives raise or lower the signal
In short: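 H295R cells prestimulated 48 h with 10 uM forskolin, then exposed 48 h to chemical in 0.1% DMSO. 11-Deoxycortisol in medium quantified by HPLC-MS/MS after MTBE extraction; bidirectional fit versus DMSO. MTT viability read in same wells.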

[16] = CEETOX_H295R_OHPREG: CeeTox H295R High-throughput Steroidogenesis Assay for OH-Pregnenolone (OHPREG) (AID 2283434; active = hit-call score of the fitted dose curve at least 0.9, where 1 is the maximum; inactive = score below 0.9); conditions: actives raise or lower the signal
In short: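 Human adrenal H295R cells were prestimulated 48 h with 10 uM forskolin, then exposed 48 h to chemical in 0.1% DMSO. Medium 17alpha-hydroxypregnenolone was quantified by HPLC-MS/MS after MTBE extraction; bidirectional fitting versus DMSO baseline.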

[17] = CEETOX_H295R_OHPROG: CeeTox H295R High-throughput Steroidogenesis Assay for OH-Progesterone (OHPROG) (AID 2283435; active = hit-call score of the fitted dose curve at least 0.9, where 1 is the maximum; inactive = score below 0.9;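 also: 17alpha-hydroxyprogesterone secreted into medium measured by HPLC-MS/MS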); conditions: actives raise or lower the signal
In short: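 H295R, 10 uM forskolin prestim 48 h; cmpd in 0.1% DMSO 48 h; medium MTBE-extracted, HPLC-MS/MS for OH-progesterone; 7-pt std curve; bidirectional fit vs DMSO; MTT viability, chemicals diluted until viability >/=70%.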

[18] = CEETOX_H295R_ANDR: CeeTox H295R High-throughput Steroidogenesis Assay for Androstenedione (ANDR) (AID 2283436; active = hit-call score of the fitted dose curve at least 0.9, where 1 is the maximum; inactive = score below 0.9); conditions: actives raise or lower the signal
In short: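 H295R human adrenal cells (passages ≤10) were exposed to test chemicals for 48 h; androstenedione in medium was MTBE-extracted and quantified by HPLC-MS/MS against a 7-point standard curve. Bidirectional fitting used DMSO as baseline.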

[19] = CEETOX_H295R_CORTISOL: CeeTox H295R High-throughput Steroidogenesis Assay for Cortisol (AID 2283438; active = hit-call score of the fitted dose curve at least 0.9, where 1 is the maximum; inactive = score below 0.9;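 also: cortisol secreted into medium quantified by LC-MS/MS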); conditions: actives raise or lower the signal
In short: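 Forskolin 10 uM 48 h prestim → test cmpd in DMSO (0.1% final) 48 h → medium MTBE-extracted → LC-MS/MS cortisol vs 7-pt std curve. Gain/loss of signal fitted vs DMSO. MTT viability in same wells.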

[20] = test system: rat Norepinephrine Transporter (NET), gene 83511; experiment: NVS_TR_rNET: NovaScreen (NVS) Transporter Assay for rat Norepinephrine Transporter (NET) (AID 2283373)
In short: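 Rat forebrain membranes; radioligand binding measured by filter-based scintillation counting 1 hour after dosing. Loss of specific binding versus DMSO baseline scored; primary screen in duplicate at 25 uM, actives followed up in concentration series.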

Measured: AC50

CN(C[C@@H](CC[N+]12CCC(C3CCCCC3)(CC1)CC2)c1ccc(Cl)c(Cl)c1)C(=O)c1cc(C(F)(F)F)cc(C(F)(F)F)c1
active: [1] 1.95 µM | [2] 16.7 µM | [3] 1.38 µM | [7] 12.4 µM | [9] 85.4 µM | [10] 78.1 µM
inactive: [4] | [5] | [6] | [8] | [11] | [12]

COc1ccc2cc(S(=O)(=O)N[C@H](CC(=O)N[C@H](Cc3ccc(CN4[C@H](C)CCC[C@@H]4C)cc3)C(=O)N(C)C(C)C)c3ccc4c(c3)OCO4)ccc2c1
active: [1] 12.1 µM | [7] 15.8 µM | [8] 28.6 µM | [9] 11.1 µM | [13] 11.1 µM
inactive: [4] | [11] | [12]

COCC(C)OCC(C)OCC(C)O (stereo not drawn)
inactive: [5] | [6] | [7] | [8] | [13] | [11] | [12]

CCCCOC(=O)c1ccc(O)cc1
active: [3] 13.9 µM | [6] 4.49 µM and 5.81 µM and 6.38 µM | [9] 50 µM and 31 µM | [10] 14.6 µM and 16 µM | [17] 5 µM
inactive: [5] | [13] | [14] | [11] | [12] | [15] | [16] | [18] | [19]

COc1cc(C(=O)NC2CCN(C)CC2)ccc1Nc1ncc2c(n1)N(C1CCCC1)CC(F)(F)C(=O)N2C
active: [20] 9.31 µM | [1] 8.6 µM | [3] 23.2 µM | [4] 1.49 µM | [6] 1.94 µM | [9] 11 µM | [10] 11 µM | [13] 10.9 µM
inactive: [2] | [7] | [8] | [11] | [12]

O=CCCCC=O
active: [9] 40.2 µM | [13] 50 µM
inactive: [7] | [8] | [10] | [11] | [12]

CCCCOC(=O)CC(CC(=O)OCCCC)(OC(C)=O)C(=O)OCCCC
active: [9] 9.51 µM
inactive: [6] | [10] | [13] | [11] | [12]

Cc1occc1C(=O)Nc1ccc(C(=O)N2CCC(F)(F)/C(=C\C(=O)N3CCC(N4CCCCC4)CC3)c3ccccc32)cc1
active: [13] 28.6 µM
inactive: [5] | [6] | [7] | [8] | [11] | [12]

OCCO
inactive: [5] | [7] | [8] | [10] | [14] | [11] | [12]

O=C1CCC(C2CCCCC2)CC1
active: [9] 33.1 µM and 50 µM | [10] 38.4 µM | [16] 80.4 µM | [17] 76.8 µM
inactive: [6] | [9] | [10] | [13] | [11] | [12] | [15] | [19]

O=C(O)Cc1cc(I)c(Oc2ccc(O)c(I)c2)c(I)c1
active: [10] 28.6 µM and 29 µM and 23.8 µM
inactive: [6] | [9] | [11] | [12]

Cc1ccc2oc(CN(Cc3ccccc3)C(=O)Nc3c(F)cc(F)cc3F)c(-c3ccc(Cl)cc3)c2c1
inactive: [6] | [7] | [8] | [9] | [10] | [11] | [12] | [15] | [16] | [19]
active: [17] 4.83 µM

CCCC(=O)OCCC(C)C
inactive: [5] | [7] | [9] | [10] | [13] | [11] | [12]

Cc1oc2c(NC(=O)c3c(Cl)cccc3Cl)cccc2c1C(C)(C)O
inactive: [7] | [8] | [9] | [11] | [12] | [19]
active: [10] 13.5 µM | [13] 12.6 µM | [15] 3.01 µM | [16] 1.42 µM | [17] 3.07 µM

CC[C@H](NC(=O)c1cc(F)ccc1NS(=O)(=O)c1cccc2cccnc12)c1ccccc1
active: [9] 31.9 µM
inactive: [6] | [7] | [8] | [10] | [13] | [11] | [12]

CC(C)(O)c1ccc(CNC(=O)c2cccnc2Oc2ccc3nonc3c2)cc1
inactive: [6] | [7] | [8] | [13] | [11] | [12]

CCCCCCCCCCCCO
inactive: [6] | [7] | [8] | [9] | [10] | [13] | [11] | [12]

O=c1c(-c2ccc(O)cc2)coc2cc(O)cc(O)c12
inactive: [5] | [9] | [10] | [13] | [11] | [12]
active: [9] 12.5 µM and 11.5 µM and 13.4 µM | [10] 18.9 µM and 20.5 µM and 18.6 µM | [13] 29 µM [middle of 4 runs] | [15] 11.9 µM | [17] 30.5 µM | [18] 14.1 µM | [19] 12.4 µM

CCCCCCCC[Si](OCC)(OCC)OCC
inactive: [6] | [13] | [11] | [12] | [16] | [19]
